Source: PubChem (National Center for Advancing Translational Sciences (NCATS))
An excerpt weighted towards active compounds, which were near 21% of everything screened.
TDP1 cell CPT: growth inhibition of DT40 Tdp1-/-;hTDP1 cells with camptothecin (screen for TDP1 inhibitors); Potency, µM (doses to about 46.2 µM), actives largely listed as inhibitors; chicken DT40 Tdp1-/-;hTDP1 cells + 20 nM CPT, ATP luminescence, 48 h; 12% of 420,000 active; AID 686979; also: nearly all actives have a fitted effect of over 55% in size
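Chicken DT40 Tdp1-/- cells stably complemented with human TDP1 were seeded at 400 cells/well in medium containing 20 nM camptothecin, exposed to pin-transferred compounds, and grown at 37 °C for at least 48 hr. Viability was read as ATP luminescence.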
ELG1 DNA repair: blocks ELG1-dependent DNA repair in HEK293T cells. AID 504467. HEK293T ELG1-luciferase reporter, luminescence, 16 h; DNA damage induced by 5-fluorouridine. Potency, µM (titrated, usually from 46.1 µM), most hits filed as inhibitors. 2.3% of 330,000 active; also: nearly all actives have a fitted effect of over 55% in size
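Overnight (16 hr) co-exposure of 2,000 cells/well to 5-fluorouridine and compound at 37 °C preceded detection. Luciferase was quantified via ONE-Glo luminescence; loss of signal denotes inhibition.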
RORgamma inh: inhibitors of mouse ROR gamma transcriptional activity | P51450 | Drosophila S2 Gal4-RORgamma UAS-luciferase reporter, 20 h | Potency, µM (series often up to 53.6 µM), most hits filed as inhibitors | 5.4% of 310,000 active; also: nearly all actives have a fitted effect of over 60% in size
Target sequence (P51450 whole entry, looked up, the tested form may be a part): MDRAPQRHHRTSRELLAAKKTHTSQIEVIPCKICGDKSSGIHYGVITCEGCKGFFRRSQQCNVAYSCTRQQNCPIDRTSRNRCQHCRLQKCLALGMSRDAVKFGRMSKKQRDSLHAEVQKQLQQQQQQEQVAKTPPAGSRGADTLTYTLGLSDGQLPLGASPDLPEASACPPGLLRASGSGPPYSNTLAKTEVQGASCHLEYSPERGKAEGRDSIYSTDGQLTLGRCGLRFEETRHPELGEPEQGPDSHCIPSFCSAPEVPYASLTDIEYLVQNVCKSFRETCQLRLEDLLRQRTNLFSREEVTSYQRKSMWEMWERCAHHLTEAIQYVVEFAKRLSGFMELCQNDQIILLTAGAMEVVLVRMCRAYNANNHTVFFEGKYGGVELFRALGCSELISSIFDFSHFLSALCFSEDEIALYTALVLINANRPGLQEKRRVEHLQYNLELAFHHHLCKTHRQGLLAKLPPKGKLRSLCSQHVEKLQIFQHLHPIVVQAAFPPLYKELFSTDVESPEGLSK
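Using a luciferase readout, inhibitors were identified by reduced reporter activity in Drosophila cells coexpressing a copper-inducible Gal4–ROR gamma fusion and UAS-driven Photinus luciferase, incubated 20 hr after 700 uM copper sulfate.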
IL-1B inflam inh: blocks inflammasome-driven IL-1 beta release; THP-1 LPS/ATP IL-1B secretion, AlphaLISA, 16 h; active compounds read low; activity change, % at 57.5 µM; 4.7% of 360,000 active; AID 743279; in the data active = activity change below about -50%; inconclusive = mostly about -30% to -49%
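THP-1 cells pretreated 1 hr with compounds (up to 57.5 uM final), then stimulated with LPS (250 ng/mL final) plus ATP (1.25 mM final); secreted IL-1B measured by AlphaLISA after 16 hr, decreased signal indicating inhibition.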
Gal4-VP16 FLuc: Gal4-VP16 reporter inhibition counter-screen; AID 2546; 3.5% of 310,000 active; Drosophila S2 Gal4-VP16 UAS-luciferase, luminescence, 20 h; Potency, µM (titrated, usually from 53.6 µM), most hits filed as inhibitors;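 also: Gal4-VP16 expression switched on by copper sulfate through the metallothionein promoter; nearly all actives have a fitted effect of over 50% in size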
TDP1 cell noCPT: qHTS for Inhibitors of human tyrosyl-DNA phosphodiesterase 1 (TDP1): qHTS in cells in absence of CPT. DT40 Tdp1-/- hTDP1 cells, no CPT, ATP luminescence, 48 h. Potency, µM (titrated, usually from 46.2 µM), actives largely listed as inhibitors. 15% of 420,000 active; also: nearly all actives have a fitted effect of over 55% in size
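Compound effects on proliferation are scored in DT40 Tdp1-/-;hTDP1 cells in the absence of CPT. ATP levels (CellTiter-Glo luminescence) are recorded after a ≥48 hr, 37 °C incubation.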
Numbers stand for hits; n = inactive; u = inconclusive; x = no result shown; ! = not confirmed by another sample; [ ] = another dose, or the depositor's remark. Unless noted, calls follow the shape of the dose curve; as a rule, active = well fitted curve in the direction sought with a large enough effect; inconclusive = small, poorly fitted or top-dose-only effect, or another doubt; inactive = no such curve, though single readings can be large; an effect the other way counts as inactive or inconclusive.

SMILES	TDP1 cell CPT	ELG1 DNA repair	RORgamma inh	IL-1B inflam inh	Gal4-VP16 FLuc	TDP1 cell noCPT
COc1ccc2c(c1)c(CC(=O)Nc1ccc(C(C)=O)cc1)c(C)n2C(=O)c1ccc(Cl)cc1	21µM	12µM	n	n	n	16µM
Cc1ccsc1/C=N/N=C/c1sccc1C	n	u	n	n	n	u
C[C@@H]1CN([C@H](C)CO)S(=O)(=O)c2ccc(Br)cc2O[C@H]1CN(C)C(=O)C1CCCCC1	26µM	x	x	n	x	13µM
CC1(C(=O)Nc2ccc3c(c2)OCO3)CCN1C(=O)CCC1CCCC1 (centres undefined)	u	x	x	n	x	u
N#Cc1ccc(OCC(=O)Nc2ccc(N3CCCC3)cc2)cc1	u	n	x	n	x	12µM
Cc1csc2nc(COC(=O)COc3ccccc3F)cc(=O)n12	n	x	x	x	x	n
O=C(NC1CCN(Cc2ccccc2)CC1)c1cn(-c2ccccc2)nc1-c1cccnc1	n	n	x	-90.6	x	n
CC(NC(=O)CCSc1nc(-c2ccco2)cc(C(F)(F)F)n1)c1ccccc1 (centres undefined)	13µM	n	n	n	n	u
COc1ccc(CCNc2nc(-c3ccco3)cc(C(F)(F)F)n2)cc1OC	u	n	n	n	n	u
CCOc1ccc(-c2nnn(CC(=O)NCc3ccco3)n2)cc1	u	n	u	n	n	n
Cc1cccc(-n2c(Cc3ccccc3)n[nH]c2=S)c1	n	n	3.98µM	n	14.1µM	n
Cc1ccc(NC(=O)CC2OC(=O)c3ccccc32)cc1S(=O)(=O)N1CCOCC1 (centres undefined)	n	n	x	n	x	n
COc1cccc(C(N)=O)c1OC(=O)Cc1ccccc1F	n	u	n	n	n	n
COc1ccc(NC(=O)C#Cc2ccccc2)cc1OC	6.51µM	u	n	-70.8	n	u
Cn1c(C(=O)N2CCC(C(=O)N3CCN(Cc4ccc5c(c4)OCO5)CC3)CC2)cc2sccc21	n	7.3µM	u	n	u	u
NC(=O)c1nsc(C(=O)N(Cc2ccco2)C(C(=O)NC2CCCC2)c2ccc(O)cc2)c1N (centres undefined)	n	n	n	n	n	u
O=C1NC2(CCCCCC2)C(=O)N1Cc1ccc(Cl)cc1Cl	n	n	n	-63	n	u
O=C(CCS(=O)(=O)c1ccccc1)Nc1nc2ccc(F)cc2s1	12µM	n	x	n	x	13µM
Cc1cc(NC(=O)Cc2ccccc2C)no1	23µM	n	n	n	n	n
Cc1ccccc1OCC(O)Cn1c(=N)n(CCN2CCCCC2)c2ccccc21 (centres undefined)	5.8µM	x	x	x	x	4.6µM
CC[C@@]1(C(=O)OC)N[C@H](CN(C)S(=O)(=O)c2ccc(OC)cc2)[C@@H]2C(=O)N(C)C(=O)[C@@H]21	n	n	x	n	x	n
COc1cc(-c2nnc(SCC(=O)NC(C)C)o2)cc(OC)c1OC	n	x	x	x	x	n
CN1C(=O)/C(=C/c2ccc(OCc3ccc(F)cc3)cc2)N(C)C1=S	n	n	u	n	n	n
O=C1NC(Cc2ccc(O)cc2)c2nc3ccc(F)cc3c(=O)n2-c2cc3ccccc3cc21 (centres undefined)	u	x	x	n	x	26µM
Cc1cccc(C(=O)OCC(=O)N(C)CC(=O)Nc2ccc(Cl)c(C(F)(F)F)c2)c1	14.6µM	n	x	n	x	u
SMILES	TDP1 cell CPT	ELG1 DNA repair	RORgamma inh	IL-1B inflam inh	Gal4-VP16 FLuc	TDP1 cell noCPT
CN(Cc1ccc(O)cc1)C1CCCCC1	n	n	n	n	n	n
C/C(=N/Nc1ccc([N+](=O)[O-])cc1)c1ccc(C)cc1C	n	u	n	-81	n	n
Cc1cccc(C)c1NC(=O)c1cccc2c1C(=O)N(C1CCCCC1)C2	7.3µM	n	n	-62	n	16µM
COc1ccc(CC(N)c2csc(Nc3ccc(S(C)(=O)=O)cc3)n2)cc1 (centres undefined)	u	x	x	n	x	23µM
CC(=O)N1CCN(c2ccc([N+](=O)[O-])c(NCc3cccnc3)c2)CC1	n	n	n	n	n	n
CCOC(=O)C1=CCC(c2ccccc2)N(S(=O)(=O)c2ccc(C)cc2)[C@H]1CC (some centres undefined)	21µM	x	x	n	x	16µM
O=C(CN1C(=O)NC2(CCOc3ccccc32)C1=O)c1ccc(F)c(F)c1 (centres undefined)	n	n	x	n	x	n
Cc1c(C(=O)OCC(=O)Nc2ccccc2OC(F)F)cccc1[N+](=O)[O-]	n	n	n	n	n	n
O=C(CCCN1C(=O)/C(=C\c2cccs2)SC1=S)NNC(=O)c1cccnc1	n	n	5.62µM	n	u	n
CC1Cc2ccccc2N1S(=O)(=O)c1cccc(C(=O)N2CCCCC2)c1 (centres undefined)	20.6µM	n	x	u	x	16.4µM
CCOC(=O)c1c(C)c(C(=O)N2CCc3ccccc3C2)c(C)n1CC	u	u	n	n	n	26µM
Cc1cccc(/C(N)=N/OC(=O)c2ccncc2)c1	n	u	7.08µM	n	u	n
Nc1c(Cl)ncnc1N/N=C/c1ccc(O)cc1	n	u	10µM	n	13µM	n
COc1cc(OC)cc(-c2cc3nc4c(c(N5CCN(c6ncccn6)CC5)n3n2)CCCC4)c1	u	15µM	n	n	n	23µM
CCCCN1C(=O)C(CC(=O)NCc2cccs2)CC(C(=O)N(CC)CC)=C1C (centres undefined)	n	x	x	n	x	n
COc1cc(/C=C/C(=O)OCC(=O)N2CCCc3ccccc32)ccc1OC(F)F	n	n	x	n	x	n
Cc1ccccc1C1(CC(=O)N2CCCCC2C)CC(=O)N(Cc2cccnc2)C1=O (centres undefined)	n[9.04 µM]	x	x	x	x	u
Cc1nn(C)c(C)c1/C=N/NC(=O)CCn1nc(C)c([N+](=O)[O-])c1C	n	n	n	n	3.5µM	u
O=C(Nc1ccc(-c2nc3cc(NC(=O)c4cccs4)ccc3o2)cc1)c1cccs1	11.2µM	u	n	n	u	12.6µM
O=C(CSc1nnc(-c2ccc3c(c2)OCO3)o1)Oc1ccccc1	n	x	x	x	x	n
CN1CCN(Cc2cc(=O)oc3cc4c(cc23)CCC4)CC1	u	n	n	n	n	n
c1ccc(CCn2c(C3CC3)nc3ccccc32)cc1	u	n	u	n	n	25.9µM
Cc1cc(C)c2sc(NC(=O)c3ccc([N+](=O)[O-])o3)nc2c1	u	u	5µM	u	10µM	u
Cc1ccc(C(=O)N/N=C/c2ccc(-c3cccc(C(F)(F)F)c3)o2)cn1	2.9µM	u	3.5µM	n	10µM	2.6µM
O=C(NN1CCOCC1)c1cc(-c2ccc(Cl)c(Cl)c2)nc2ccccc12	u	n	n	n	n	1.3µM
O=C(Nc1ccc(F)c(F)c1)c1cc(S(=O)(=O)NC2CCCC2)ccc1F	u	x	x	x	x	23.1µM
Cc1cc(O)c(-c2cc(C(=O)Nc3cccnc3)[nH]n2)cc1C	n	u	n	n	n	u
O=C(O)CCCC(=O)Nc1ccc(OCc2nc3ccccc3s2)cc1	n	u	n	n	n	u
COc1cc(NC(=O)c2ccc(S(=O)(=O)N(C)c3ccccc3OC)cc2)cc(OC)c1	18µM	15µM	x	n	x	21µM
